95 molecules from PubChem BioAssay AID1509 (The Scripps Research Institute Molecular Screening Center, 2009) can be followed below.

Out of some 220,000 compounds screened, about 770 (0.35%) were called active. Shown is part of a subset that was picked to be rich in actives. Unmarked numbers belong to inactive results. Cut-off read from the data, not from the text of the source: active = activation above about 11%; inactive = the rest.

Chain of Sphingosine 1-phosphate receptor 4 (Homo sapiens) (O95977 whole entry, looked up): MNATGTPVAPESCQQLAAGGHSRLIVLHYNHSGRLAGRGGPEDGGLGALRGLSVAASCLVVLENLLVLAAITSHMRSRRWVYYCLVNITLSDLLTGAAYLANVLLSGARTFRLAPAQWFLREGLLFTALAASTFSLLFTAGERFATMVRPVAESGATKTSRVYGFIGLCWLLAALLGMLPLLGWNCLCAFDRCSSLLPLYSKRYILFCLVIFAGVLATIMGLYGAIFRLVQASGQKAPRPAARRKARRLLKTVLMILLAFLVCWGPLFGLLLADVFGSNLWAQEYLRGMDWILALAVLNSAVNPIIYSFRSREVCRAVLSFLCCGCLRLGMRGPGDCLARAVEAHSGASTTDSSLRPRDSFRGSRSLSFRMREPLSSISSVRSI

The experiment concerns the target Sphingosine 1-phosphate receptor 4 (Homo sapiens) (UniProt O95977). Description: S1P4 receptor agonists, primary screen, cell-based (AID 1509).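 Note: 0% = DMSO vehicle and 100% = reference agonist.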 Conditions: S1P4-expressing cell line, agonist reporter assay; at 4.98 µM; active compounds read high.
As to `CCOC(=O)NNC(=O)c1ccc(Cl)cc1`, the activation is -0.78%.
For the molecule `C=CCNC(=O)c1ccccc1NC(=O)c1ccc(Cl)c(S(=O)(=O)Nc2cccc(C)c2C)c1`, the activation was 2.53%.
Under `O=C1COc2ccc(C(=O)COC(=O)C3CC(O)CN3S(=O)(=O)c3ccc(Cl)cc3)cc2N1` (stereo not given) stands 1.17%; under `Cc1cc(NC(=O)CSc2nnc(Nc3ccccc3F)s2)no1`, 0.31%.
As to `Cc1ccc(/C([O-])=C(/C(=S)NCc2ccco2)[n+]2ccccc2)cc1[N+](=O)[O-]`, the activation was 0.47%.
In the case of `Cc1noc(C)c1COC(=O)Cn1c(C)nc2ccccc21`, the activation is -0.11%.
For `COC(=O)[C@H](CCSC)NC(=O)Nc1ccc(OC)cc1`, the activation was 0.47%.
As for `CSc1sc(C(=O)NNC(=O)c2ccc(Cl)cc2)c2c1C=CCC2`, the activation was 13.5% (active).
For the molecule `COc1ccc(N(CC(=O)NC2CCCC2)C(=O)CS(=O)CC(=O)Nc2ccc3c(c2)OCO3)cc1` (stereo not given), the activation is 1.8%.
With `O=C1C=C(c2ccc(Cl)cc2)C(=O)N1Nc1ccccc1`, the activation was -3.55%.
On to `O=C(NCc1ccccc1)C1CCCN(c2nc3ccsc3c(=O)s2)C1` (stereo not given), for which the activation was 2.93%.
On to `CC(=O)c1ccc(S(=O)(=O)N2CCN(C(=O)/C=C/c3ccc4ccccc4n3)CC2)cc1`, for which the activation is -0.28%.
In the case of `CCCc1nc(SCC(=O)Nc2ccccc2OC)c2c(=O)n(C)c(=O)n(C)c2n1`, the activation was -0.79%.
Take `CCCNC(=O)c1ccccc1NC(=O)CSCc1ccc(OC)cc1`: the activation was 1.75%.
For `CC(=O)Nc1ccc(SCC(=O)Nc2ccccc2Oc2ccccc2)cc1`, the activation is 13.2% (active).
Next, `CC(Oc1ccc(-c2ccccc2)c(F)c1)c1ccn(S(=O)(=O)c2cccc3ccccc23)n1` (stereo not given): -2.56%; `Cc1noc(C)c1COC(=O)c1cc2ccccc2cc1O`: -2.59%; `Cc1ccc(N2C(=O)C(Cc3ccccc3)NC2=S)cc1` (stereo not given): -4.7%.
Next, `CC(=O)Nc1ccc(Nc2c([N+](=O)[O-])cc(S(C)(=O)=O)cc2[N+](=O)[O-])cc1`: -0.76%; `COc1ccc(C(=O)N2CCc3cc(OC)c(OC)cc3C2c2cccc([N+](=O)[O-])c2)cc1` (stereo not given): 0.65%.
As for `CNS(=O)(=O)c1ccc(NC(=O)C2CC(=O)N(c3ccc(Cl)cc3)C2)cc1` (stereo not given), the activation is -4.58%.
On to `COc1ccccc1CNC(=O)CCn1c(=O)sc2ccccc21`, for which the activation is -0.92%.
For the molecule `Cc1ccc(C(=O)NC(=S)Nc2ccccc2C)cc1`, the activation is 1.14%.
Regarding `NC(=O)COC(=O)c1sc2cc(F)ccc2c1Cl`, the activation was 0.19%.
Under `Cc1cc(NC(=O)c2cc(-c3cccs3)on2)nn1Cc1ccc(Cl)cc1` stands 13.1% (active).
`Cc1csc(NC(=O)CSc2ccc(-c3ccc(F)cc3)nn2)n1`: the activation is 0.5%.
Next, `CCn1c(Cc2ccccc2)nnc1SCC(=O)Nc1ccccc1`: -2.58%; `CCN(CC)CCCSc1nc2ccccc2s1`: -1.06%.
With `O=C(Cn1nnc2ccccc2c1=O)NCc1ccc(Cl)cc1`, the activation is -1.75%.
Next, `O=C(CC1C(=O)NCCN1CC(c1ccccc1)c1ccccc1)NCCc1cn[nH]c1` (stereo not given): -1.81%; `O=[N+]([O-])c1ccc(F)cc1Oc1nc(-c2cccnc2)nc2ccccc12`: 0.24%; `COc1ccc(NC(=O)CSc2ncnc3[nH]ncc23)cc1`: -1.23%.
Take `CSCc1ccc(C(=O)Nc2cc(C)cc(C)c2)cc1`: the activation was 0.79%.
For `Fc1ccc(Nc2nnns2)cc1`, the activation is 1.1%.
Under `Cc1noc(C)c1COC(=O)COc1ccc(-c2ccccc2)cc1` stands 36% (active); under `O=C(CN1C(=O)NC(Cc2ccccc2)(Cc2ccccc2)C1=O)NCC1CCCCC1`, -1.64%.
Turning to `CCOC(=O)/C(C#N)=C/c1ccc(OCC(=O)Nc2ccccc2)c(OC)c1`, the activation is -0.12%.
In the case of `Cc1ccc(NC(=O)N2CCSc3ccccc32)cc1`, the activation was 0.59%.
Under `CCOc1ccc(N2C(=O)CC(N(CCc3ccc(OC)c(OC)c3)C(=S)Nc3ccccc3)C2=O)cc1` (stereo not given) stands 1.87%; under `CCn1c(CNC(=O)c2ccco2)nnc1SCC(=O)Nc1cccc(F)c1`, 1.91%; under `O=C(COc1cccc2ccccc12)Nc1cc(S(=O)(=O)N2CCOCC2)ccc1N1CCOCC1`, -0.32%.
As for `CN(C)S(=O)(=O)c1ccc(Cl)c(NC(=O)COC(=O)CC(NC(N)=O)c2ccc(Cl)cc2)c1` (stereo not given), the activation was 1.79%.
Under `CC1CCCC(NC(=O)COC(=O)[C@@H]2CC(O)CN2S(=O)(=O)c2ccc3c(c2)OCCO3)C1C` (stereo not given in full) stands 194% (active); under `Cn1c(=O)c2c(nc(N3CCOCC3)n2CCNC2=NCCC2)n(C)c1=O`, -3.47%.
Consider `CCOc1cc(N2CCOCC2)c(OCC)cc1NC(=O)C1=NN(c2cccc(C)c2)C(=O)CC1`, for which the activation is 0.94%.
As to `CC(=O)Nc1ccc(NC(=O)CSc2ncnc3c2cnn3Cc2ccccc2)cc1`, the activation was -0.48%.
Under `CC1CCCC(NC(=O)c2cccc(N3CCCC3=O)c2)C1C` (stereo not given) stands -1.52%; under `CC(=O)Nc1ccccc1NC(=O)c1cc(C)cc(C)c1`, 52.2% (active).
Take `O=C(CSc1ccccc1)Nc1cc(Cl)ccc1Oc1ccccc1`: the activation is 0.59%.
Next, `COc1ccccc1C(c1nnnn1C(C)(C)C)N1CCN(Cc2ccccc2)CC1` (stereo not given): -1.97%; `CCOc1cnc(-c2c(-c3ccccc3Cl)noc2C)o1`: 0.62%; `FC(F)(F)c1ccnc(Oc2ccc(C3=NCCS3)cc2)c1`: -0.27%.
Take `O=C(Nc1ccc(N2CCOCC2)cc1)c1ccc2c(c1)OCO2`: the activation is 1.77%.
In the case of `Cc1nn(CC(=O)Nc2ccc(N(C)C)cc2)c(C)c1[N+](=O)[O-]`, the activation was -0.79%.
Under `O=C(COC(=O)Cc1ccc(F)cc1)Nc1cc(S(=O)(=O)N2CCOCC2)ccc1N1CCCC1` stands 17.3% (active); under `O=c1c2ccccc2nnn1CSc1nnnn1-c1ccccc1`, 0.58%; under `CNC(=O)c1[nH]cnc1C(=O)N[C@@H](CC(C)C)C(=O)OC(C)(C)C`, 2.22%.
Consider `CC(C)C(c1nnnn1C(C)(C)C)N1CCN(Cc2cccnc2)CC1` (stereo not given), for which the activation was 12.3% (active).
Turning to `O=[N+]([O-])c1cccc(Nc2c3ccccc3nc3ccccc23)c1`, the activation was 13.1% (active).
Consider `O=C1CCCc2nn(-c3ccccc3)nc21`, for which the activation was -2.78%.
On to `COC(=O)c1c(NC(=O)CN2C(=O)NC(CCc3ccccc3)C2=O)sc2c1CCCCC2` (stereo not given), for which the activation was 0.65%.
As for `CCOc1ccc(N2CC(C(=O)N/N=C/c3sccc3C)CC2=O)cc1` (stereo not given), the activation was -0.25%.
Take `O=S(=O)(Nc1ccc(Cl)cn1)c1cnc(Cl)c(Br)c1`: the activation was 0.57%.
As for `CC1(C)CC(=O)c2c(n(S(=O)(=O)c3ccccc3)c3ccc(NS(=O)(=O)c4ccccc4)cc23)C1`, the activation is -0.65%.
Next, `Cc1cc2c(cc1C)N(Cc1ccccc1)C1=NCCCN12`: -0.25%; `CCOC(=O)CC(NC(=O)C1c2ccccc2Oc2ccccc21)c1ccc(C)cc1` (stereo not given): -0.87%.
On to `Cc1cc2c(C)nc(N/N=C/c3ccccc3)nc2o1`, for which the activation was -1.39%.
Regarding `COc1ccc(CN2CN(C3CCCC3)CSC2=S)cc1`, the activation was -0.49%.
Under `N/C(=N\OC(=O)Cc1ccc([N+](=O)[O-])cc1)c1ccccn1` stands 15.5% (active).
For the molecule `O=C(CSc1ccc(-c2ccc(F)cc2)nn1)Nc1ccc2c(c1)OCCO2`, the activation was 57.3% (active).
As to `COc1cccc(CN(C)CC(=O)Nc2ccccc2C(=O)Nc2ccccc2)c1`, the activation is 0.57%.
`Cc1nn(-c2ccccc2)c(Cl)c1/C=C/C(=O)c1ccc(O)cc1`: the activation was 4.66%.
For the molecule `CS(=O)(=O)c1sc(C(=O)NC(=S)Nc2ccc(OC(F)(F)F)cc2)c2c1C=CCC2`, the activation is -1.4%.
With `Cc1ccc(NC(=O)CC2C(=O)N(Cc3ccccc3)C(=S)N2NC(=O)c2cccc(F)c2)c(C)c1` (stereo not given), the activation was 2.02%.
For the molecule `CC(=O)NC(=S)Nc1ccc(NC(=O)c2cccnc2)cc1`, the activation is -0.19%.
Take `CCc1ccc(NC(=O)N[C@H](C(=O)O)C(C)CC)cc1` (stereo not given in full): the activation is -0.3%.
Consider `Nc1cccc(S(=O)(=O)Nc2ccc(SC(F)F)cc2)c1`, for which the activation was 1.21%.
For the molecule `NNC(=O)c1ccc(COCC(F)(F)C(F)F)cc1`, the activation is -0.58%.
For the molecule `CC(C)(C)OC(=O)N1CCC(NC(=O)c2[nH]cnc2C(=O)N[C@@H](Cc2ccccc2)C(=O)OCc2ccccc2)CC1`, the activation is 0.67%.
On to `O=C(COC(=O)c1ccccc1SCC(=O)NC1CCCCC1)NC1CCCCC1`, for which the activation was 0.41%.
Next, `N/C(=N\OC(=O)c1ccc2c(c1)OCO2)c1ccc(Br)cc1`: -1.54%; `CCn1c(CNC(=O)c2ccc(OC)c(OC)c2)nnc1SCC(=O)Nc1ccccc1`: 21.5% (active).
As for `O=C(CCCn1c(SCC(=O)c2ccc(F)cc2)nc2ccccc2c1=O)NCc1ccco1`, the activation was 30.4% (active).
Consider `CC(C)(C)n1cnnc1Sc1ccc([N+](=O)[O-])cn1`, for which the activation is -0.36%.
Next, `O=C(NNS(=O)(=O)c1ccccc1)c1cnn(-c2ccc(Cl)cc2)c1C(F)(F)F`: 1.09%; `CC(C)(C)C1CCC(C(=O)Nc2cccnc2)CC1` (stereo not given): -0.6%.
Under `O=C(CN1CCN(S(=O)(=O)c2ccc(Cl)s2)CC1)NCc1ccc(Cl)cc1` stands 0.73%; under `COc1ccc(-n2c(C)cc(C(=O)COC(=O)c3cc(OC)c(OC)cc3NC(=O)c3cccs3)c2C)cc1`, -0.44%.
With `CCOC(=O)COc1nc(C)cc(C(F)(F)F)c1C#N`, the activation was -0.16%.
On to `CC(=O)c1cc(C#N)c(N2CC(C)OC(C)C2)nc1C` (stereo not given), for which the activation is 2.12%.
Take `COc1ccc(C(=O)NN2C(=O)C3C(c4ccccc4)C=CC(c4ccccc4)C3C2=O)cc1` (stereo not given): the activation is -0.98%.
As to `Cc1ccc(CC(=O)Nc2cccc(C#N)c2)cc1`, the activation was 1.55%.
Under `O=C(/C(=C/c1cccc(Cl)c1)c1nc2ccccc2[nH]1)c1ccccc1` stands -0.48%; under `Cc1cc(C(=O)NNC(=O)CCC2CCCCC2)c(C)o1`, 0.49%; under `O=C(NNC(=O)C1C2CCC(C2)C1C(=O)O)c1ccc(Cl)cc1` (stereo not given), 1.68%.
